In PubChem BioAssay AID1578 (Sanford-Burnham Center for Chemical Genomics, 2009):
Out of some 290,000 compounds screened, about 3,000 (1%) were called active. The sample holds actives, similar compounds and a random draw of the others, so the mix is not that of the screen. A number with no mark means an inactive call. Cut-off read from the data, not from the text of the source: active = inhibition mostly above about 36% (no sharp cut-off); inactive = mostly below about 34%.

Assay: NOD1 signaling inhibitors, primary screen, cell-based, luminescence, uHTS (AID 1578);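 note: HEK-293T reporter cells stimulated with the NOD1 agonist gamma-tri-DAP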
Details: NOD1-driven NF-kB luciferase reporter cells, at 4 µM, stronger effect = higher value

Row | SMILES | inhibition
1 | COc1ccc(-c2nc3ccccc3c(=O)n2NC(=O)Cc2ccccc2)cc1 | -18.8%
2 | O=C(CSc1cccc2cccnc12)N/N=C/c1cccnc1 | 80% (active)
3 | CCOc1ccc2c(c1)C(C)=CC(C)(C)N2S(=O)(=O)c1ccc(C)cc1 | -31.4%
4 | CCN1CCN(Cc2ccc(NC(=O)c3ccc(C)c(NC(=O)c4cc(-c5ccc(Br)cc5)n[nH]4)c3)cc2C(F)(F)F)CC1 | -4.1%
5 | O=C1CC(N2CCC(c3nc4ccccc4[nH]3)CC2)C(=O)N1Cc1ccccc1 (stereo not given) | -24.3%
6 | Cc1cc(O)c(C(=O)/C=C/c2ccc(Cl)cc2)c(=O)o1 | 46.1% (active)
7 | O=C(NCC1COc2ccccc2O1)C1CCCN(S(=O)(=O)c2cccc3cccnc23)C1 (stereo not given) | 22.5%
8 | CC(=O)Nc1ccc(NC(=O)CCOc2cc(C)ccc2C)cc1 | 46.4%
9 | Cc1cc(C)cc(C(=O)N2CCN=C2SCc2ccc([N+](=O)[O-])cc2)c1 | 41%
10 | CCn1cc(CNC(=O)c2ccc(OC3CCN(Cc4ccccn4)CC3)cc2)cn1 | -0.8%
11 | CC1(C)CC(=O)C(C(c2ccccc2F)C2C(=O)CC(C)(C)CC2=O)C(=O)C1 | 0.7%
12 | COc1cc(CNCc2cc(OC)ccc2OC)cc(OC)c1 | -5.3%
13 | Cc1cc(C(=O)NC2CC(C)(C)Cc3c2cnn3-c2ccccc2C)c(C)o1 (stereo not given) | -10.6%
14 | COc1cccc(C2CC(c3cccs3)=NN2S(C)(=O)=O)c1 (stereo not given) | 47.7% (active)
15 | CCOC(=O)C1=C(C)N=c2s/c(=C\c3ccc(O)c([N+](=O)[O-])c3)c(=O)n2C1c1ccccc1OC (stereo not given) | 8.4%
16 | COc1ccc(Cn2c(=O)[nH]c3cc(C(=O)N4CCN(c5ccccn5)CC4)ccc3c2=O)cc1 | -10.7%
17 | Cn1c(=S)[nH]c2[nH]c(=O)cnc2c1=O | -2.8%
18 | CCN(CC)S(=O)(=O)c1ccc2c(c1)[nH]c(=S)n2CC | -41.3%
19 | Cc1ccc2c(Cl)cc(Cl)c(OCC(=O)NCc3ccco3)c2n1 | 101% (active)
20 | NCCN1C(=O)S/C(=C\c2ccc3c(c2)OCO3)C1=O | 27.3% (active)
21 | CC1=CC(C)(C)Nc2ccc(OC(=O)c3cccnc3)cc21 | 34.3%
22 | CCn1c(=O)c(C(=O)NCc2ccccc2)c(O)c2ccccc21 | -12.4%
23 | COc1cc(SC)ccc1C(=O)Nc1nc(C)cs1 | 91.9% (active)
24 | COc1ccc(/C=C/c2ccc3c(Br)ccc(O)c3n2)cc1 | 0.6%
25 | O=C(C1CCN(Cc2cn[nH]c2-c2ccc(F)cc2F)CC1)N1CCOCC1 | -5.7%

Row | SMILES | inhibition
26 | O=C(Nc1cc(S(=O)(=O)N2CCOCC2)ccc1N1CCOCC1)C1CCCO1 (stereo not given) | -32.9%
27 | CC1(C)CC(N2CCN(c3ccccc3)CC2)=CC(=[N+]2CCCC2)C1 | 55%
28 | CCOC(=O)c1cnc2ccc(C(=O)OC)cc2c1Nc1ccc(C(=O)O)cc1 | -16.9%
29 | Cc1ccc2nc(NC(=O)CCCc3nc4ccccc4s3)sc2c1 | -29%
30 | Cc1ccc(NC(=O)c2sc3ccccc3c2Cl)nc1 | -21.7%
31 | O=C(CSCc1ccc(Cl)cc1)Nc1ccccc1O | -40%
32 | CCOC(=O)c1c(/N=C/c2cc([N+](=O)[O-])ccc2O)sc(C)c1C | -20.3%
33 | Cc1cc(S(=O)(=O)NCCc2ccccc2)c(C)s1 | 15.9%
34 | C(=N\Nc1nc2ccccc2[nH]1)/c1c[nH]c2ccccc12 | 34.5%
35 | CCN1CCN(C(=O)c2ccc(-c3nc4ccccc4s3)s2)CC1 | -43.4%
36 | CCOc1ccc(NCCC(O)c2ccc(F)cc2)cc1 (stereo not given) | 34.5% (active)
37 | CSCCC(NC(=O)c1ccccc1)C(=O)Nc1ccc(C)cc1 (stereo not given) | 1.6%
38 | O=S(=O)(c1ccccc1)N1CCCc2ccccc21 | 8.6%
39 | Cc1c(/C=N/NC(=O)c2ccc(O)cc2)c2ccccn2c1C(=O)c1ccc(F)cc1 | 17.9%
40 | N#CN=C(c1ccccc1)c1ccccc1 | -20.8%
41 | O=C(NCC1CCCO1)c1ccc(Oc2ccc([N+](=O)[O-])cc2Cl)cc1 (stereo not given) | 13.6%
42 | O=C(Nc1ccc(NS(=O)(=O)c2ccccc2)cc1)c1cccnc1 | -23.8%
43 | CCN1CCSc2ccc(C(=O)Nc3ccc(NC(C)=O)cc3)cc21 | 4%
44 | Cc1cc2oc(=O)cc(C)c2cc1NC(=O)CCC(=O)O | -10.8%
45 | C=CCCC(=O)NC1CC(C)(C)Cc2c1cnn2-c1ccc(OC)cc1 (stereo not given) | -7%
46 | Cc1nc(SCC(=O)N2CCCCC2)c2c(C)c(C)sc2n1 | -15.5%
47 | COc1cc(/C=N/O)ccc1OCc1ccc(Cl)cc1 | -6.6%
48 | CCCOc1ccc(/C=C/C(=O)Nc2ccc([N+](=O)[O-])cc2C)cc1 | 0.8%
49 | CCc1ccc(-n2cccc2/C=C2/C(=N)N3C(=NC2=O)SN=C3S(C)(=O)=O)cc1 | 1.2%
50 | Cn1c(/C=C/c2ccccc2)nc2ccccc21 | 48.9% (active)

Row | SMILES | inhibition
51 | CCn1c(=N)n(CC(=O)C(C)(C)C)c2ccccc21 | 1.2%
52 | Cc1ccc(C(=O)/C=C/c2ccccc2)o1 | -0.9%
53 | CCOC(=O)c1c(C)sc2c1N(C(C)=O)c1cc(Cl)ccc1S2 | 25.7%
54 | Cc1ccsc1/C=N/N=C/c1sccc1C | 76.7% (active)
55 | COc1ccccc1-c1cn[nH]c1-c1ccc(OCc2ccccc2F)cc1O | 0%
56 | COc1cc(SC)ccc1C(=O)OC1CCOC1=O (stereo not given) | 7.7%
57 | CC1c2ccccc2SC(CCCN(C)C)c2ccccc21 (stereo not given) | 59.5% (active)
58 | COc1cc(CN2CCN(CCOCCO)CC2)cc(OC)c1OC | -4.8%
59 | Cc1cc(/C=C2/NC(=O)NC2=O)c(C)n1-c1ccccn1 | -34.5%
60 | Fc1ccc(NC(=S)Nc2cccnc2)cc1Cl | -27%
61 | O=C(N/N=C/c1cc(Br)cc([N+](=O)[O-])c1O)c1ccc(NC(=O)c2ccc(F)cc2)cc1 | 7%
62 | COc1cc(/C=C/C(=O)O)ccc1OCc1ccc([N+](=O)[O-])cc1 | -13.3%
63 | CCOc1ccc(NC(=O)CN(C)c2nnnn2-c2ccccc2)cc1OCC | 39%
64 | NS(=O)(=O)c1cccc(NC(=O)CSc2nn(-c3ccccc3)c(=S)s2)c1 | 39.5%
65 | Cc1c(O)ccc2c(CC(=O)N[C@@H](Cc3c[nH]c4ccccc34)C(=O)O)cc(=O)oc12 | -0.1%
66 | COc1ccc(-c2cc(C(F)(F)F)nc(-n3cncn3)n2)cc1 | 18.2%
67 | CCCCNC(=S)Nc1ccccc1Cc1ccccc1 | -3.1%
68 | O=C(Nc1ccccc1)Nc1nc(-c2ccccc2)cs1 | -13.8%
69 | O=C(CN1C(=O)c2ccccc2S1(=O)=O)c1ccccc1 | -2.1%
70 | c1ccc(-c2nc(-c3ccccn3)no2)cc1 | 54.3% (active)
71 | CN(CC(=O)N1CCN(c2ccc(F)cc2)CC1)S(=O)(=O)c1ccc2c(c1)c(=O)n(C)c(=O)n2C | -11.7%
72 | COc1ccc(Oc2c(C(F)(F)F)oc3cc(OCC(=O)O)ccc3c2=O)cc1 | 4.6%
73 | COc1ccc(-c2nc(CN3CCC(C(=O)N4CCOCC4)CC3)c(C)o2)cc1OC | -6.6%
74 | O=C(CCS(=O)(=O)Cc1ccccc1)Nc1nncs1 | 103% (active)
75 | COc1cc(/C=C2/SC(=S)NC2=O)ccc1OS(=O)(=O)c1ccc(C)cc1 | 93.4% (active)

Row | SMILES | inhibition
76 | O=C1NC(=O)/C(=C\c2ccc(O)cc2O)S1 | -22.3%
77 | COc1cc(/C=N/O)cc(Br)c1OC | 6.6%
78 | CSCCC(NC(=O)OCc1ccccc1)C(=O)NCc1cccnc1 (stereo not given) | -10.2%
79 | COc1cc(Br)cc(/C=C/c2ccc3cccc(O)c3n2)c1OC | 23%
80 | CCC(CC)=NNC(=O)c1ccccc1OCc1ccc(F)cc1 | -13.1%
81 | Cc1ccc(OCC(=O)NNc2c3ccccc3nc3ccccc23)cc1 | 52.5%
82 | CCN(CC)S(=O)(=O)c1cccc(NC(=O)COC(=O)CCC(=O)c2ccc(F)cc2)c1 | -40.1%
83 | O=C(CNS(=O)(=O)c1ccccc1)NCC(=O)OCc1ccc(Cl)cc1 | -12.2%
84 | CCOc1ccc2nc(C)cc(Nc3ccc(N4CCOCC4)cc3)c2c1 | -31.4%
85 | COc1cccc(CNC(=O)CCl)c1 | 73.9% (active)
86 | CC(OC(=O)c1ccco1)C(=O)Nc1ccc(Cl)cn1 (stereo not given) | -26.7%
87 | O=[N+]([O-])c1cnc(Sc2ccncn2)s1 | 66% (active)
88 | O=S(=O)(NC1CC1)c1ccccc1 | -1%
89 | O=c1c(Cc2ccc(F)cc2)c(O)ccn1C1CC1 | 51.7% (active)
90 | COc1ccc(C)cc1N(C(=O)c1ccc(C#N)cc1)C1=NC(C)(C)CS1 | -8.3%
91 | Cc1cc(C(F)(F)F)nn1CC(=O)NCc1ccco1 | -18%
92 | CCOC(=O)c1ccc(NC(=O)Cn2cnc3cc(C)c(C)cc32)cc1 | 33% (active)
93 | COc1ccc(NC(=O)C2=CC(c3ccco3)=NS(=O)(=O)N2C)cc1OC | -21.6%
94 | CN(C)c1c(F)cc(C(=O)NC(=O)NCc2cccnc2)cc1F | -15%
95 | COc1ccc(C(=O)N/N=C/C(Br)=C/c2ccccc2)cc1 | 26.8%
96 | O=C(NC(c1ccccc1)c1ccccc1)c1cccc(S(=O)(=O)NCc2ccccc2)c1 | -4.9%
97 | CC(=O)NCc1ccc(C(=O)CCl)s1 | 88.3% (active)
98 | Cc1ccc(CSc2nccc(-c3c(C)nc4ccccn34)n2)cc1 | 27%
99 | COc1ccc(C(C)C)cc1S(=O)(=O)N1CCC(C(=O)NCc2cccnc2)CC1 | -9.3%
100 | COc1ccc(/C=C2\SC(=O)N(CCNC(=O)Cc3coc4cc(C)ccc34)C2=O)cc1OC | -2.7%
